# Results filed as inconclusive are left out. Active and inactive are the calls of the source. The calls were made as follows, unless noted: active = hit-call score of the fitted dose curve at least 0.9, where 1 is the maximum; inactive = score below 0.9.
# Legend:
# [1] = ACEA_ER_80hr: ACEA Biosciences xCELLigence Real-Time Cell Analysis on Estrogen Receptor Agonism for Proliferation (AID 2282667; active = hit-call score of the fitted dose curve at least 0.9, where 1 is the maximum); details: T47D proliferation, impedance (xCELLigence), 80 h
# Outline: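 Impedance readout (RT-CES) of T47D proliferation at 80 h post-dose; gain of signal vs DMSO baseline. Compounds: 8 conc, 1:4 serial, top 100 uM final, ≤0.5% DMSO; biological duplicate.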
# [2] = ATG_CRE_CIS: Attagene CIS-FACTORIAL HepG2 Assay for human cAMP Responsive Element (CRE) binding protein 3 (AID 2282926); details: HepG2 CRE cis-reporter, Attagene multiplexed mRNA; actives raise or lower the signal
# Outline: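 Readout: fluorescently labelled reporter transcripts resolved by capillary electrophoresis after RT-PCR, taken 24 h post-dosing in transfected HepG2. Endogenous transcription factor activity drives each cis-element reporter; gain or loss of signal fitted relative to DMSO control.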
# [3] = target: CCAAT/enhancer-binding protein beta (Homo sapiens) (UniProt P17676); assay: ATG_C_EBP_CIS: Attagene CIS-FACTORIAL HepG2 Assay for human CCAAT/Enhancer Binding Protein (C/EBP) beta (AID 2282927); details: HepG2 Attagene cis-factorial transcription factor reporter; actives raise or lower the signal
# Sequence of CCAAT/enhancer-binding protein beta (Homo sapiens) (P17676 whole entry, looked up): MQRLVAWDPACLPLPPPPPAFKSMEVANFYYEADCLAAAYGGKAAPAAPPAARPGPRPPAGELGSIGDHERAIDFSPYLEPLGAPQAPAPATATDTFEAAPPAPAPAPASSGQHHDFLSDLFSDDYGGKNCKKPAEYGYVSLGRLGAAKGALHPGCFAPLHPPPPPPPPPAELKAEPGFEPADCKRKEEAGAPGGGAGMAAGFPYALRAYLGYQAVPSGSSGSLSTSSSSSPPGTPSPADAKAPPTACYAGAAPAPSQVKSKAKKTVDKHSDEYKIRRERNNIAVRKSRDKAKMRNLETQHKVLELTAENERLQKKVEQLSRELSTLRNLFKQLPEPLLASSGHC
# Outline: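 Endogenous transcription factor activity in human liver HepG2 cells is inferred from induction of a CEBPB-linked reporter mRNA. Exposure lasts 24 h; activity is fitted in both directions relative to DMSO.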
# [4] = ATG_CMV_CIS: Attagene CIS-FACTORIAL HepG2 Assay for human CMV (Internal Marker) (AID 2282928); details: HepG2 CMV promoter reporter, transcription factor profiling; actives raise or lower the signal;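 also: endpoint acts as a background internal control marker rather than a target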
# Outline: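 Fluorescence intensity of RT-PCR-derived reporter fragments, resolved by capillary electrophoresis, gives the signal. HepG2 liver cells bearing transfected cis-element reporters were treated 24 h; activity in either direction was fit relative to DMSO-treated controls.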
# [5] = ATG_DR4_LXR_CIS: Attagene CIS-FACTORIAL HepG2 Assay for human Liver X Receptor (LXR), DR4 submotif (AID 2282929); details: HepG2 Attagene DR4 cis-reporter, mRNA transcription; actives raise or lower the signal
# Outline: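 Measures endogenous transcription factor activity via a DR4-driven reporter transcript in human HepG2 cells. Compounds incubated 24 h; mRNA quantified by RT-PCR and capillary electrophoresis, analysed as gain or loss of signal versus DMSO.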
# [6] = ATG_AP_2_CIS: Attagene CIS-FACTORIAL HepG2 Assay for human Activator Protein 2 (AP-2) (AID 2282932); details: HepG2 AP-2 cis-reporter, Attagene transcription factor profiling; actives raise or lower the signal
# Outline: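 Transiently transfected HepG2 cells are exposed to chemical for 24 h. Reporter transcripts are then measured as fluorescence following RT-PCR and capillary separation, and gain- or loss-of-signal is fitted relative to DMSO.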
# [7] = ATG_BRE_CIS: Attagene CIS-FACTORIAL HepG2 Assay for human Bone Morphogenetic Protein (BMP) Response Element (BRE) (AID 2282933); details: HepG2 BMP response element reporter, Attagene transcription factor profiling; actives raise or lower the signal
# Outline: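 Endogenous transcription factor activity at a BMP response element was monitored in transfected HepG2 cells 24 h after dosing. Fluorescent RT-PCR products were resolved by capillary electrophoresis, and activity was fitted in both directions versus DMSO.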
# [8] = target: Retinoic acid receptor alpha (Homo sapiens) (UniProt P10276); assay: ATG_DR5_RAR_CIS: Attagene CIS-FACTORIAL HepG2 Assay for human Retinoic Acid Receptor Alpha (RARE), DR5 submotif (AID 2282934); details: HepG2 Attagene cis-factorial RARE DR5 reporter, mRNA; actives raise or lower the signal;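 as to AC50: reporter responds to endogenous RAR alpha beta and gamma in HepG2 not RARA alone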
# Sequence of Retinoic acid receptor alpha (Homo sapiens) (P10276 whole entry, looked up): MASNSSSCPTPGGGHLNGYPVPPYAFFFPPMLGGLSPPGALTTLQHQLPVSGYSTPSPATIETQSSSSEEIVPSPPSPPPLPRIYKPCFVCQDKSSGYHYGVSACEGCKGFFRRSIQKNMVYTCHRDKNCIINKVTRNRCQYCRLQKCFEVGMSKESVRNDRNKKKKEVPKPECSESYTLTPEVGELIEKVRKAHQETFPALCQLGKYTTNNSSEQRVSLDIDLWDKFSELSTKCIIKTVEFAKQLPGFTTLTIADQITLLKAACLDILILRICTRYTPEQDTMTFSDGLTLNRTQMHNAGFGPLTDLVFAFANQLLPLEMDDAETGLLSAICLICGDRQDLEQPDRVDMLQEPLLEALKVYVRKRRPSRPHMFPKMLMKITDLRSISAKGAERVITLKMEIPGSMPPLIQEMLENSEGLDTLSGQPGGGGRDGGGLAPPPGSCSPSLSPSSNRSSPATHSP
# Outline: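 Transient MRTU transfection of HepG2; 24 h compound treatment; TriZol RNA, oligo(dT) RT, PCR, FAM labelling, capillary electrophoresis. Bidirectional fit vs DMSO. Endogenous TF activity at DR5 RARE.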
# [9] = target: Transcription factor E2F1 (Homo sapiens) (UniProt Q01094); assay: ATG_E2F_CIS: Attagene CIS-FACTORIAL HepG2 Assay for human E2F Transcription Factor 1 (AID 2282935); details: HepG2 Attagene cis-reporter, E2F reporter RNA transcripts; actives raise or lower the signal
# Sequence of Transcription factor E2F1 (Homo sapiens) (Q01094 whole entry, looked up): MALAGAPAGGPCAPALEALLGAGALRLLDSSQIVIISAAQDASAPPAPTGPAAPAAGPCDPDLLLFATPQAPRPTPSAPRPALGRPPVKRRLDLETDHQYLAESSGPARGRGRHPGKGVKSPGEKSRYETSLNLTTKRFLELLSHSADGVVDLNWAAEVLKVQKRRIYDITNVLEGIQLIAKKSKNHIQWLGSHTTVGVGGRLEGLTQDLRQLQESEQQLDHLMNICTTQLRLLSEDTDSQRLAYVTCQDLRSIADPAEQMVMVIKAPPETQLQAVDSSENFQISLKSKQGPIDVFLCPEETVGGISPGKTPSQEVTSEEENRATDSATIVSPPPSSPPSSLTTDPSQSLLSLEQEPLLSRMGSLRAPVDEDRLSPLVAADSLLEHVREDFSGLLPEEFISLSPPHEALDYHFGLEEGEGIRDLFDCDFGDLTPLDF
# Outline: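 Fluorescent RT-PCR products, digested with HpaI for 2 h at 37 C, are separated by capillary electrophoresis. Source RNA comes from transfected HepG2 cultures treated for 24 h.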
# [10] = ATG_E_Box_CIS: Attagene CIS-FACTORIAL HepG2 Assay for human Enhancer Box (E-box) (AID 2282936); details: HepG2 E-box cis-reporter transcription, actives raise or lower the signal
# Outline: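 Fluorescent reporter fragments separated by capillary electrophoresis gave the signal; mRNA came from HepG2 cells transfected with cis-element reporters and treated 24 h. Curves fitted bidirectionally relative to DMSO controls.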
# [11] = ATG_M_61_CIS: Attagene CIS-FACTORIAL HepG2 Assay for M61 Transcription Factor (Internal Marker) (AID 2282937); details: HepG2 Attagene CIS-FACTORIAL M61 internal marker reporter; actives raise or lower the signal
# Outline: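 Fluorescence from labelled cDNA fragments, separated by capillary electrophoresis, quantifies reporter induction. HepG2 cells bearing transiently transfected cis-promoter MRTUs were incubated with test chemical for 24 h; DMSO defined baseline for gain/loss fitting.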
# [12] = ATG_EGR_CIS: Attagene CIS-FACTORIAL HepG2 Assay for human Early Growth Response 1 (EGR1) (AID 2282938); details: HepG2 Attagene CIS-FACTORIAL EGR reporter mRNA; actives raise or lower the signal
# Outline: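 Cell-based multiplex transcription assay: HepG2 carrying transfected cis-element reporter units, 24 h chemical treatment. Fluorescence from capillary electrophoresis of RT-PCR products gives mRNA levels; fitting is bidirectional relative to DMSO.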
# [13] = ATG_M_19_CIS: Attagene CIS-FACTORIAL HepG2 Assay for M19 Transcription Factor (Internal Marker) (AID 2282939); details: HepG2 Attagene CIS-FACTORIAL M19 internal marker reporter; actives raise or lower the signal
# Outline: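 Background-control endpoint from a multiplexed HepG2 reporter panel. Cells carrying cis-regulated reporter constructs are treated 24 h, then reporter transcripts are amplified, fluorescently labelled and sized by capillary electrophoresis. DMSO defines baseline.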
# [14] = ATG_ERE_CIS: Attagene CIS-FACTORIAL HepG2 Assay for Estrogen Response Element (ERE) (AID 2282940); details: HepG2 ERE cis-reporter, Attagene RNA transcript; actives raise or lower the signal
# Outline: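 Cells used were human hepatoma HepG2, transfected with multiple reporter transcription units under cis-regulatory promoters. Reporter mRNA, read 24 h post-dosing via fluorescent RT-PCR products on capillary electrophoresis, was fitted bidirectionally relative to DMSO.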
# [15] = ATG_Ets_CIS: Attagene CIS-FACTORIAL HepG2 Assay for human Erythroblast Transformation Specific (ETS) (AID 2282941); details: HepG2 ETS cis-reporter transcription, actives raise or lower the signal
# Outline: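 Multiplexed reporter transcript profiling: HepG2, 24 h treatment, total RNA to cDNA, PCR, 6-FAM labelling, HpaI cut, capillary electrophoresis. Gain- or loss-of-signal fitted against DMSO.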
# [16] = target: Hepatocyte nuclear factor 3-beta (Homo sapiens) (UniProt Q9Y261); assay: ATG_FoxA2_CIS: Attagene CIS-FACTORIAL HepG2 Assay for human Forkhead box A2 (FOXA2) (AID 2282942); details: HepG2 cis-reporter transcription factor activity, 24 h; actives raise or lower the signal
# Sequence of Hepatocyte nuclear factor 3-beta (Homo sapiens) (Q9Y261 whole entry, looked up): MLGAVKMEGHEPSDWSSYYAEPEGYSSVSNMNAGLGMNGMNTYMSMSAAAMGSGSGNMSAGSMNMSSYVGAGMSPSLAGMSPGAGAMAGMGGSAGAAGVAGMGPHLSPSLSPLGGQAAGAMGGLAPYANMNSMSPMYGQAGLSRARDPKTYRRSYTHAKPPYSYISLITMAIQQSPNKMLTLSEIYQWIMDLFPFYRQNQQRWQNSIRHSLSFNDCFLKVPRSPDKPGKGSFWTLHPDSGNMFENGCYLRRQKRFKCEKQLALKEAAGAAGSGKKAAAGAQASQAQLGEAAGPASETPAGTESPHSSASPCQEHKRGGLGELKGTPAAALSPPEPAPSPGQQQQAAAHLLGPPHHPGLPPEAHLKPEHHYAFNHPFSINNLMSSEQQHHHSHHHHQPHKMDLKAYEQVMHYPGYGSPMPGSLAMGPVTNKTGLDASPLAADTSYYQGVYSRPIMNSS
# Outline: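 In transiently transfected human HepG2 cells, promoter-driven reporter mRNA levels after 24 h chemical exposure are determined via RT-PCR with capillary electrophoresis. DMSO serves as baseline for bidirectional fitting.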
# [17] = ATG_GATA_CIS: Attagene CIS-FACTORIAL HepG2 Assay for human GATA Binding Protein (AID 2282944); details: HepG2 GATA cis-element reporter, Attagene multiplex mRNA; actives raise or lower the signal
# Outline: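 Endogenous transcription factor activity was captured through cis-promoter-driven reporters in transfected HepG2 cells. After 24 h exposure, reporter transcripts were quantified by RT-PCR with fluorescent capillary electrophoresis, and responses fitted both directions against DMSO.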
# [18] = ATG_AP_1_CIS: Attagene CIS-FACTORIAL HepG2 Assay for human Activator Protein 1 (AP-1) (AID 2282931); details: HepG2 Attagene cis-factorial AP-1 reporter mRNA; actives raise or lower the signal
# Outline: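 Bidirectional concentration-response fitting against DMSO controls. Underlying signal: reporter mRNA from cis-promoter constructs in transiently transfected HepG2, measured after 24 h by RT-PCR and capillary electrophoresis.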
# [19] = target: Aryl hydrocarbon receptor (Homo sapiens) (UniProt P35869); assay: ATG_Ahr_CIS: Attagene CIS-FACTORIAL HepG2 Assay for human Aryl Hydrocarbon Receptor (Ahr) (AID 2282930); details: HepG2 AhR cis-factorial reporter transcription; actives raise or lower the signal
# Sequence of Aryl hydrocarbon receptor (Homo sapiens) (P35869 whole entry, looked up): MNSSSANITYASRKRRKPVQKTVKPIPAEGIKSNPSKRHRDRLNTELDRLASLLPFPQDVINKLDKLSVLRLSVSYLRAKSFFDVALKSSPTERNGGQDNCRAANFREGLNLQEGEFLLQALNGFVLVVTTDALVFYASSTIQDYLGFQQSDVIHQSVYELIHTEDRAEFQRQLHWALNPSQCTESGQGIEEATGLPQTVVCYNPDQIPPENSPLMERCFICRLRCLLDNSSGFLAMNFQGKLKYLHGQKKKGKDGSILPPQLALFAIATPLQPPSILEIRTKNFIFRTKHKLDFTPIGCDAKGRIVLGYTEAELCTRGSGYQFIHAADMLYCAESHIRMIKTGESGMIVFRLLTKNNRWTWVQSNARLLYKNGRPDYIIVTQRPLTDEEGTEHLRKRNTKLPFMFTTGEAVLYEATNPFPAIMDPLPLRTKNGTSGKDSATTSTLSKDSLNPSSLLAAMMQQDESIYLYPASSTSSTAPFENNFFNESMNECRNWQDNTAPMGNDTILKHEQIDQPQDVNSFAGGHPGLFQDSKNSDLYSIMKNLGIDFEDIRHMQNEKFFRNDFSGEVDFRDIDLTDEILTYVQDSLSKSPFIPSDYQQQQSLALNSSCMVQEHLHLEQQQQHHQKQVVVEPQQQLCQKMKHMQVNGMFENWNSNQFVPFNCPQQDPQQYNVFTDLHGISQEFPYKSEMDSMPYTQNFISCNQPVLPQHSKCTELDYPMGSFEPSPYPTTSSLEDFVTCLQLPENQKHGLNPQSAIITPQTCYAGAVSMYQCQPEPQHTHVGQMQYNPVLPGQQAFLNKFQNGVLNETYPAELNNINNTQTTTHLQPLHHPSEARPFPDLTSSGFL
# Outline: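 Transient MRTU transfection of HepG2 → 24 h compound exposure → total RNA, oligo(dT) RT → PCR, 6-FAM extension, HpaI cut → CE fluorescence. DMSO = baseline; bidirectional curve fit.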
# [20] = ATG_FoxO_CIS: Attagene CIS-FACTORIAL HepG2 Assay for human Forkhead box O (FoxO) (AID 2282943); details: HepG2 Attagene cis-reporter, FoxO element, mRNA; actives raise or lower the signal
# Outline: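 HepG2, transient MRTU transfection (cis element, endogenous TFs). Dose 24 h. TriZol RNA → oligo(dT) RT → PCR → 6-FAM primer extension → HpaI cut → CE. Gain/loss vs DMSO.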
smiles,measurement,setting,value
CC(C)(CO)C(O)C(=O)NCCCO (stereo unspecified),outcome,[1],inactive
same,outcome,[2],inactive
same,outcome,[3],inactive
same,outcome,[4],inactive
same,outcome,[5],inactive
same,outcome,[6],inactive
same,outcome,[7],inactive
same,outcome,[8],inactive
same,outcome,[9],inactive
same,outcome,[10],inactive
same,outcome,[11],inactive
same,outcome,[12],inactive
same,outcome,[13],inactive
same,outcome,[14],inactive
same,outcome,[15],inactive
same,outcome,[16],inactive
same,outcome,[17],inactive
CCOC(=O)OC(=O)OCC,outcome,[1],inactive
same,outcome,[2],inactive
same,outcome,[3],inactive
same,outcome,[4],inactive
same,outcome,[5],inactive
same,outcome,[18],inactive
same,outcome,[7],inactive
same,outcome,[8],inactive
same,outcome,[9],inactive
same,outcome,[10],inactive
same,outcome,[11],inactive
same,outcome,[12],inactive
same,outcome,[13],inactive
same,outcome,[14],inactive
same,outcome,[15],inactive
same,outcome,[16],inactive
same,outcome,[17],inactive
C=CC(=O)NC(C)(C)C,outcome,[1],inactive
same,outcome,[2],inactive
same,outcome,[3],inactive
same,AC50,[4],48.7 µM (active)
same,outcome,[19],inactive
same,outcome,[18],inactive
same,outcome,[6],inactive
same,outcome,[7],inactive
same,AC50,[8],27.2 µM (active)
same,outcome,[9],inactive
same,outcome,[10],inactive
same,outcome,[11],inactive
same,outcome,[12],inactive
same,outcome,[13],inactive
same,outcome,[14],inactive
same,outcome,[15],inactive
same,outcome,[16],inactive
same,outcome,[20],inactive
same,outcome,[17],inactive
CC(=O)CCC1=C(C)CCCC1(C)C,outcome,[1],inactive
same,outcome,[2],inactive
same,outcome,[3],inactive
same,outcome,[4],inactive
same,outcome,[19],inactive
same,outcome,[6],inactive
same,outcome,[7],inactive
same,outcome,[9],inactive
same,outcome,[10],inactive
same,outcome,[12],inactive
same,outcome,[13],inactive
same,AC50,[14],29.8 µM (active)
same,outcome,[15],inactive
same,outcome,[16],inactive
same,outcome,[17],inactive
CC=C(C)C(C)=O,outcome,[1],inactive
same,outcome,[2],inactive
same,outcome,[3],inactive
same,outcome,[4],inactive
same,outcome,[19],inactive
same,outcome,[18],inactive
same,outcome,[6],inactive
same,AC50,[8],43 µM (active)
same,outcome,[9],inactive
same,outcome,[11],inactive
same,outcome,[12],inactive
same,outcome,[13],inactive
same,outcome,[14],inactive
same,outcome,[15],inactive
same,outcome,[16],inactive
same,outcome,[20],inactive
same,outcome,[17],inactive
Clc1cccnc1,outcome,[1],inactive
same,outcome,[2],inactive
same,outcome,[3],inactive
same,outcome,[4],inactive
same,outcome,[19],inactive
same,outcome,[18],inactive
same,outcome,[6],inactive
same,outcome,[8],inactive
same,outcome,[9],inactive
same,outcome,[10],inactive
same,outcome,[11],inactive
same,outcome,[12],inactive
same,outcome,[13],inactive
same,outcome,[14],inactive
same,outcome,[15],inactive
same,outcome,[16],inactive
same,outcome,[20],inactive
same,outcome,[17],inactive
CCCSSCCC,outcome,[1],inactive
same,outcome,[2],inactive
same,outcome,[3],inactive
same,outcome,[4],inactive
same,outcome,[19],inactive
same,outcome,[18],inactive
same,outcome,[6],inactive
same,outcome,[7],inactive
same,outcome,[9],inactive
same,outcome,[11],inactive
same,outcome,[12],inactive
same,outcome,[13],inactive
same,outcome,[14],inactive
same,outcome,[15],inactive
same,outcome,[16],inactive
same,outcome,[17],inactive
Cc1ccc(C)c(OCCCC(C)(C)C(=O)O)c1,outcome,[1],inactive
same,outcome,[2],inactive
same,outcome,[3],inactive
same,outcome,[4],inactive
same,outcome,[18],inactive
same,outcome,[6],inactive
same,outcome,[7],inactive
same,outcome,[8],inactive
same,outcome,[9],inactive
same,outcome,[11],inactive
same,outcome,[12],inactive
same,outcome,[13],inactive
same,AC50,[14],75.2 µM (active)
same,outcome,[15],inactive
same,outcome,[16],inactive
same,outcome,[20],inactive
same,outcome,[17],inactive

# Source: PubChem BioAssay (EPA / NIEHS)
